Measurements published in PubChem BioAssay AID504773 (Broad Institute, 2011).
Results with a measured potency or affinity are listed apart. Active and inactive are the calls of the source.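 How the source made its calls: active means polarization signal falls with dose and the fitted half-maximal concentration is at or below ten times the sample's top valid dose; inconclusive means flat curve at 30 to 70% inhibition, or poor fit; inactive means signal rises, flat within 30%, or potency beyond limit.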

target: Golgi-associated PDZ and coiled-coil motif-containing protein (Homo sapiens) (UniProt Q9HD26); assay: potency against CAL PDZ-peptide interaction – biochemical, fluorescence polarization, Cerulean-tagged CAL PDZ, cherry-picks, dose response (AID 504773); details: CAL PDZ-peptide binding, 1 h; series mostly up to 50 µM

outcome, inactive:
CCOc1ccc(C(=O)NCC(=O)N2CCC(C)CC2)cc1OCC
O=P(O)(COc1ccccc1)COc1ccccc1
CCC(=O)c1cn(CC(=O)Nc2cccc(C)c2C)c2ccccc12
CCC(=O)c1ccc(N2CCC(C)CC2)c(F)c1
CC(c1ccccc1)N1CCN(C(=O)CCl)CC1 (configuration not stated)
CCN1C(=O)CS/C1=N\S(=O)(=O)c1ccc(Cl)cc1
CC(=O)Nc1ccc(Nc2ccc3nonc3c2[N+](=O)[O-])cc1
C/C(CC(=O)Nc1ccc(C)c(Cl)c1)=N\NC(=O)Cc1cnc(N)s1
COc1cccc(CN2CCN(C3CSCCSC3)CC2CCO)c1 (configuration not stated)
Cc1ccc(C(C)NC(=O)Cc2cccs2)c(C)c1 (configuration not stated)
CC1CCCC(C)N1/N=C/c1ccc(N(C)C)cc1 (configuration not stated)
CC(C)Oc1ccc(C(=O)Nc2ccc(S(=O)(=O)N3CCN(C)CC3)cc2)cc1
CC12CNCC(C)(CN(C3(O)C(=O)Nc4ccc(Br)cc43)C1)C2=O (configuration not stated)
Cc1sc2ncn(CC(=O)NCCCC(=O)N3CCN(Cc4ccc5c(c4)OCO5)CC3)c(=O)c2c1C
CCNC(=S)N1CCc2cc(OC)c(OC)cc2C1COc1ccc(OC)cc1 (configuration not stated)
O=C(NCCN1C(=O)S/C(=C\c2ccc(Cl)c(Cl)c2)C1=O)C1COc2ccccc2O1 (configuration not stated)
O=C(NCc1ccc(Cl)cc1)C(=O)NCC1OCCN1C(=O)c1ccc(Cl)cc1 (configuration not stated)
O=C(CCc1nc(-c2ccc(Cl)cc2)no1)NC1CCCCC1
C=CCN1C(=O)/C(=C/c2ccsc2)SC1=S
CS(=O)(=O)N(CC(=O)N1CCOCC1)c1cccc(F)c1
COc1cc(NS(=O)(=O)c2ccc(NC(=S)Nc3ccccc3)cc2)nc(OC)n1
COc1cc(S(=O)(=O)n2nc(C)cc2C)ccc1Cl
Cc1nc2ccc(Br)cn2c1C(=O)N/N=C\c1ccc(C(C)C)cc1
CCCOc1ccc(CC(=O)N/N=C\c2ccc(F)cc2)cc1
CCc1ccc(C2CC(=O)N(c3cccc(F)c3)C3=C2C(=O)OC3)cc1 (configuration not stated)
CCOc1ccccc1N(CC(=O)Nc1cccc2ccccc12)S(C)(=O)=O
CSc1ccccc1NC(=O)c1ccccc1
Fc1ccc(-n2c(-c3ccc4ccccc4n3)n[nH]c2=S)cc1Cl
COC(=O)CN1C(=O)C(O)=C(C(C)=O)C1c1ccc([N+](=O)[O-])cc1 (configuration not stated)
CN(C)CCNC(=O)COc1cccc2c1OC(C)(C)C2
C=CCNC(=S)Nc1ccc(C)c(S(=O)(=O)N2CCCCC2)c1
CC(C)(C)OC(=O)N[C@@H](Cc1c[nH]c2ccccc12)c1nnc(SCC(N)=O)o1
CCOC(=O)c1ccc(NC(=S)N2CCCC(C(=O)N3CCCC3)C2)cc1 (configuration not stated)
O=C(Nc1nc2ccccc2[nH]1)c1cc2ccccc2o1
Brc1cccc(CNCC2CCCO2)c1 (configuration not stated)
O=C(Cc1ccccc1)NN=C1CCCC1
CCOC(=O)/C(N=Nc1ccc2c(c1)OCO2)=C(\C)O
